Data on 13 molecules can be found in PubChem BioAssay (NCATS).

Inconclusive results are not listed. Where a call stands in place of a potency, no number is given. Active and inactive are the calls of the source. Calls come from the whole dose curve; as a rule, active = well fitted inhibition curve with a large enough effect; inconclusive = small, poorly fitted or top-dose-only effect; inactive = no such curve, though single readings can be large or run the other way.
Potency is the fitted concentration of half-maximal effect.

The assay can be described thus: qHTS to identify inhibitors of the type 1 interferon - major histocompatibility complex class I in skeletal muscle: primary screen against the NCATS Mechanism Interrogation Plate v5.0 (MIPE) Libary (AID 1347411). Note: nearly all actives have a fitted effect of over 65% in size. The following applies: iHSKM cells + IFN-b, HiBiT-tagged MHC-I luminescence, 24 h; series mostly up to 45.8 µM. The essentials: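 Seed engineered human myoblasts (HLA-B HiBit) in medium without dexamethasone containing 4 ng/ml IFN-beta; after 1 hr add compound titrations (top 46 uM final). Incubate 24 hrs at 37 C, lyse 10 min with HiBiT reagent, read luminescence.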
`Cc1nc(NC(=O)N2CCCC2C(N)=O)sc1-c1ccnc(C(C)(C)C(F)(F)F)c1` (stereo not drawn): the Potency is 4.66 µM (active). Regarding `COC1CCN(C(=O)c2cc(Cc3n[nH]c(=O)c4ccccc34)ccc2F)CC1`, the Potency entry was “inactive”. The same measure for `COc1cc(S(C)(=O)=O)ccc1Nc1nc2ccc(-c3ccc(NC(=O)[C@H](C)c4ccc(F)cc4)cc3)cn2n1`: “inactive”; for `CN1CCN(c2ccc(-c3cccc(CN4CCOCC4)c3)cc2NC(=O)c2c[nH]c(=O)cc2C(F)(F)F)CC1`: “inactive”. For `CC(C)NC(=O)COc1cccc(-c2nc(Nc3ccc4[nH]ncc4c3)c3ccccc3n2)c1`, the Potency result was “inactive”. The same measure for `O=C(NC[C@H](O)CN1CCc2ccccc2C1)c1ccnc(NC2CCC2)c1`: “inactive”. As for `CS(=O)(=O)c1ccc(Oc2cc(F)cc(C#N)c2)c2c1[C@H](O)C(F)(F)C2`, the Potency entry is “inactive”.

`C1=C/COCc2cc(ccc2OCCN2CCCC2)Nc2nccc(n2)-c2cccc(c2)COC/1`: the Potency was 2.34 µM (active). The same measure for `O=C1NC(=O)C(c2cnc3ccccn23)=C1c1cn2c3c(cc(F)cc13)CN(C(=O)N1CCCCC1)CC2`: 18.6 µM (active); for `COc1ccccc1C(=O)Nc1cc2c(cc1N1CCCC1)n(C)c(=O)n2C`: “inactive”. The same measure for `O=C(Nc1ccc2[nH]nc(-c3ccncc3)c2c1)[C@@H]1CCN(CC(=O)N2CCN(c3ccc(-c4ncccn4)cc3)CC2)C1`: “inactive”; for `CC#C[C@@H](CC(=O)O)c1ccc(OCc2cccc(-c3ccc(C(F)(F)F)cc3)c2)cc1`: “inactive”. The same measure for `N#Cc1ccnc(Nc2cc(C3CCN(C4COC4)CC3)cc(N3CCC(F)(F)C3)n2)c1`: 2.34 µM (active).
